{"source": "the supplement of paper PMC11219838", "data": [{"system": "Caenorhabditis elegans L1 (N2)", "experiment": "survival and reproduction score of C. elegans L1 (0: 0-10 living worms, 1: 11-20, 2: 21-50, 3: >50, 4: overgrown) (score 0-4); higher = more worms, less nematicidal, active = 1 or less; extreme values may be limits of the assay", "details": "60 µM; 6 days; temperature: 20 °C", "method_in_brief": "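About 20 synchronized C. elegans N2 L1s were added per 96-well well with E. coli HB101 in liquid NGM, and compound was pinned to 60 µM final (0.6% v/v DMSO). Sealed plates were shaken at 200 rpm for 6 days at 20 °C. Survival and reproduction were scored under a dissection microscope as an ordinal score of living worms per well. The scale ran 0 (0–10 worms) to 4 (overgrown, starved), and two biological replicates were averaged.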", "values": [{"smiles": "COc1cccc(-c2nc(-c3ccc(Br)cc3)no2)c1", "survival and reproduction score": "0 (active)"}, {"smiles": "COc1ccc(CC(=O)Nc2ccc(-c3noc(-c4ccc(F)cc4)n3)cc2)cc1", "survival and reproduction score": "4 (inactive)"}, {"smiles": "O=C(CSc1nnc(-c2ccccc2Cl)o1)Nc1ccc(F)cc1", "survival and reproduction score": "4 (inactive)"}, {"smiles": "CC(C)(C)c1ccc(OCc2nc(-c3ccccc3)no2)cc1", "survival and reproduction score": "4 (inactive)"}, {"smiles": "CN(C)c1ccc(-c2nnc(SCc3ccccc3)o2)cc1", "survival and reproduction score": "4 (inactive)"}, {"smiles": "Cc1cccc(-c2nnc(SCC(=O)Nc3ccc(Br)c(C)c3C)o2)c1", "survival and reproduction score": "4 (inactive)"}, {"smiles": "COc1ccc(NC(=O)CSc2nnc(-c3ccccc3C)o2)cc1", "survival and reproduction score": "4 (inactive)"}, {"smiles": "O=C(CSc1nnc(-c2ccccc2)o1)NC1CCCCC1", "survival and reproduction score": "4 (inactive)"}, {"smiles": "COc1ccc(-c2noc(-c3ccc(C)c(Cl)c3)n2)cc1", "survival and reproduction score": "4 (inactive)"}, {"smiles": "CCOc1cc(C#N)ccc1OCc1nc(-c2cccs2)no1", "survival and reproduction score": "4 (inactive)"}, {"smiles": "CCOc1ccccc1-c1nc(-c2ccc(F)cc2)no1", "survival and reproduction score": "4 (inactive)"}, {"smiles": "Cn1c(SCc2nc(-c3ccccc3)no2)nnc1-c1ccco1", "survival and reproduction score": "0 (active)"}, {"smiles": "COC(=O)c1ccc(CSc2nnc(-c3cccnc3)o2)cc1", "survival and reproduction score": "4 (inactive)"}, {"smiles": "Cc1cc(OCc2nc(-c3ccccn3)no2)ccc1Br", "survival and reproduction score": "4 (inactive)"}, {"smiles": "COc1ccc(Cl)cc1-c1noc(COc2ccccc2)n1", "survival and reproduction score": "4 (inactive)"}, {"smiles": "Cc1ccccc1-c1nc(-c2ccc(Cl)cc2)no1", "survival and reproduction score": "0 (active)"}, {"smiles": "Cc1ccc(C)c(-c2nc(-c3ccc(Cl)cc3)no2)c1", "survival and reproduction score": "4 (inactive)"}, {"smiles": "Cc1ccccc1OCc1nc(-c2ccc(Br)cc2)no1", "survival and reproduction score": "4 (inactive)"}, {"smiles": "COc1ccccc1-c1nc(-c2ccccc2Cl)no1", "survival and reproduction score": "4 (inactive)"}, {"smiles": "O=C(CSc1nnc(-c2ccc(Br)cc2)o1)Nc1nccs1", "survival and reproduction score": "4 (inactive)"}, {"smiles": "Cc1cccc(OCc2nc(-c3ccccc3Cl)no2)c1", "survival and reproduction score": "4 (inactive)"}, {"smiles": "COc1ccccc1-c1nc(-c2ccc(Br)cc2)no1", "survival and reproduction score": "4 (inactive)"}, {"smiles": "CCNC(=O)c1ccccc1-c1nc(-c2ccc(OC)cc2)no1", "survival and reproduction score": "4 (inactive)"}, {"smiles": "O=C(CSc1nnc(-c2ccccc2)o1)c1ccc(Br)cc1", "survival and reproduction score": "4 (inactive)"}, {"smiles": "Cc1ccc(-c2noc(COc3ccccc3Cl)n2)cc1", "survival and reproduction score": "4 (inactive)"}, {"smiles": "Clc1cc(Cl)c(OCc2nc(-c3ccncc3)no2)cc1Cl", "survival and reproduction score": "4 (inactive)"}, {"smiles": "COc1cccc(-c2noc(COc3ccccc3C)n2)c1", "survival and reproduction score": "4 (inactive)"}, {"smiles": "Cc1ccc(-c2nnc(SCC(=O)Nc3ccc(F)cc3)o2)cc1", "survival and reproduction score": "4 (inactive)"}, {"smiles": "Cc1ccc(SCc2nc(-c3ccc(C)cc3)no2)cc1", "survival and reproduction score": "4 (inactive)"}, {"smiles": "CCOc1ccc(-c2nc(-c3ccccc3C)no2)cc1", "survival and reproduction score": "4 (inactive)"}, {"smiles": "COc1ccc(CC(=O)Nc2ccc(-c3noc(COc4cccc(C)c4C)n3)cc2)cc1", "survival and reproduction score": "4 (inactive)"}, {"smiles": "O=C(CSc1nnc(-c2ccco2)o1)c1ccccc1", "survival and reproduction score": "4 (inactive)"}, {"smiles": "c1ccc(-c2nc(C3CCCCC3)no2)cc1", "survival and reproduction score": "0 (active)"}, {"smiles": "COc1cccc(-c2noc(-c3ccc(C)cc3Cl)n2)c1", "survival and reproduction score": "4 (inactive)"}, {"smiles": "COc1cccc(-c2noc(COc3ccc(C(C)C)cc3)n2)c1", "survival and reproduction score": "4 (inactive)"}, {"smiles": "Clc1ccc(-c2nc(-c3ccccc3Br)no2)cc1", "survival and reproduction score": "3.5 (inactive)"}, {"smiles": "CC(C)c1ccc(NC(=O)CSc2nnc(-c3ccc(Br)cc3)o2)cc1", "survival and reproduction score": "4 (inactive)"}, {"smiles": "c1ccc(COc2cccc(-c3nc(-c4ccncc4)no3)c2)cc1", "survival and reproduction score": "4 (inactive)"}]}]}
